Screening data (PubChem BioAssay)
Pol kappa inh-1: blocks human DNA polymerase kappa activity; Q9UBT6; purified Pol kappa, fluorescent DNA synthesis assay, 10 min; Potency, µM (top dose mostly 107 µM), inactives show top-dose activity, negative = inhibition, usual class: inhibitors; 400,000 tested, 0.53% active; AID 588579; note: % is set by controls: 0 for no effect and ±100 for the full control effect
Target sequence (Q9UBT6 whole entry, looked up): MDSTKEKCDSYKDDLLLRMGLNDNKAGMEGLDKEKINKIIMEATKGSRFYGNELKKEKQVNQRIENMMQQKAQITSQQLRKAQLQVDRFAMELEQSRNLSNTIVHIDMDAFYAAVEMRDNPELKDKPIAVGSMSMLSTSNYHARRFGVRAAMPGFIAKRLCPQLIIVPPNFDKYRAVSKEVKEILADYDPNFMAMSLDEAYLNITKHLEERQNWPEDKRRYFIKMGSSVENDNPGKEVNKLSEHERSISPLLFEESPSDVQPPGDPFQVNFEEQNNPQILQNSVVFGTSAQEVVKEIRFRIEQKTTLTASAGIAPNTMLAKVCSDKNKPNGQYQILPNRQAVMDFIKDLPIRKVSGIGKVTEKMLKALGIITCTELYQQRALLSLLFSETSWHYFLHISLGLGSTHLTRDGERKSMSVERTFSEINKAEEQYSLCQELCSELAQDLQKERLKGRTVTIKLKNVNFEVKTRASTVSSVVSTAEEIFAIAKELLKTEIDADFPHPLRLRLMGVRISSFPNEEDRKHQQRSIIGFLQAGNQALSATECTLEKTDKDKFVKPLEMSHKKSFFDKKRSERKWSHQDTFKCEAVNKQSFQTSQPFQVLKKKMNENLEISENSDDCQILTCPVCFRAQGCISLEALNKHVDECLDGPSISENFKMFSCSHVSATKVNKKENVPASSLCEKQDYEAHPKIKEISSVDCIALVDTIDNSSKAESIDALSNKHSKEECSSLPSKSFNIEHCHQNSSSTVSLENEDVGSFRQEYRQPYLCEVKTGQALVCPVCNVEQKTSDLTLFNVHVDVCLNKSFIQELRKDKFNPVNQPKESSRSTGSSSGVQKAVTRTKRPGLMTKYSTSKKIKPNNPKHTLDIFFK
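Kinetic fluorescence readout at 0 and 10 min followed reaction start with substrate at 50 nM final. Beforehand, enzyme (10 nM Pol kappa) stood 15 min with compound at room temperature; buffer-only wells were negative controls.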
Pol eta inh-1: blocks human DNA polymerase eta activity; Q9Y253; Potency, µM (doses to about 114 µM), for inactives: at the highest dose activity change, negative = inhibition, hits mostly inhibitors; AID 588591; recombinant Pol eta, fluorescent DNA replication assay; 390,000 tested, 1.2% active; note: % is set by controls: 0 for no effect and ±100 for the full control effect
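Pol eta (10 nM) was preincubated with compounds for 15 min at room temperature, after which fluorescent replication substrate (50 nM final) was added to start the reaction. Fluorescence was read kinetically at 0 and 10 min.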
Pol iota inh: inhibitors of human DNA polymerase iota; Pol iota fluorescent replication assay, 10 min; Potency, µM (titrated, usually from 115 µM), without a hit: top-dose activity, negative = inhibition, actives largely listed as inhibitors; 390,000 tested, 1% active; AID 588590
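Fluorescent replication assay read twice, at 0 min and 10 min after adding 50 nM (final) substrate. Enzyme (10 nM) and compounds were first incubated 15 min at room temperature; enzyme-free buffer wells were negative controls.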
TDP1 inh: blocks human tyrosyl-DNA phosphodiesterase 1; Q9NUW8; recombinant TDP1, AlphaScreen DNA substrate cleavage; Potency, µM (top dose mostly 130 µM), for the others: top-dose activity change, negative = inhibition, actives largely listed as inhibitors; 350,000 tested, 0.28% active; AID 485290; note: % is set by controls: 0 for no effect and ±100 for the full control effect; nearly all actives have a fitted effect of over 40% in size
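Steps: enzyme plus compound, 15 min RT; add biotin/phosphotyrosine-FITC oligonucleotide (15 nM final), react 5 min; add donor/acceptor beads (10 ug/ml final), 10 min; read AlphaScreen. Tdp1 at 1 nM final.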
POLB inh: blocks human DNA polymerase beta activity. P06746. Pol beta primer extension/strand displacement, fluorescence kinetic. Potency, µM (top dose mostly 114 µM), for the others: at the top dose activity change, negative = inhibition, hits mostly inhibitors. 340,000 tested, 1.3% active; note: % is set by controls: 0 for no effect and ±100 for the full control effect
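Reaction started by 50 nM substrate onto compound-treated Pol beta (10 nM, 15 min preincubation, room temperature); plates read at 0 min and 10 min. Normalized concentration-effect data fitted by four-parameter Hill equation.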
Pol kappa inh-2: confirmation of human DNA polymerase kappa inhibitors. shares compounds with Pol eta inh-1. purified Pol-kappa, fluorescent strand-displacement substrate. Potency, µM, hits mostly inhibitors. 920 tested, 76% active. AID 720501
Pol eta inh-2: Pol eta (human) inhibition, cherry-pick confirmation; shares compounds with Pol eta inh-1; Pol eta primer extension, TAMRA/BHQ fluorescence, 10 min; Potency, µM, hits mostly inhibitors; 2,600 tested, 64% active; AID 720502
Starred values were filed as active, the others as inactive; ? = inconclusive; / = no result shown; ! = not active in a repeat; [ ] = dose if it differs, or a comment. Compounds with a hit are over-represented: about 2.4% of the library has one in this group of screens. Calls come from the whole dose curve; as a rule, active = well fitted curve in the direction sought with a large enough effect; inconclusive = small, poorly fitted or top-dose-only effect, or another doubt; inactive = no such curve, though single readings can be large; an effect the other way counts as inactive or inconclusive. Potency is the fitted concentration of half-maximal effect.

SMILES | Pol kappa inh-1 | Pol eta inh-1 | Pol iota inh | TDP1 inh | POLB inh | Pol eta inh-2 | others
CCOC(=O)c1c(NC(=O)CSc2nc3cccnc3n2C)sc(C(C)=O)c1C | -7% | 7% | 3% | 5% | -1% | /
O=C(O)CCCCCn1c(SCC(=O)c2ccc(O)c(O)c2)nc2ccsc2c1=O | ? | 2.8µM* | ? | / | 40µM* | 17* | Pol kappa inh-2=7.5*
CCCCCCCC1=Cc2ccccc2C(CC(=O)c2ccccc2)N1C(=O)OC (stereo not drawn) | / | / | / | 6%[21 µM] | / | /
Cc1ccnc2ccc3ccccc3c12 | -29% | / | ? | / | / | /
Cc1nc2ccc(S(=O)(=O)N3CCN(S(=O)(=O)c4c(F)cccc4F)CC3)cc2s1 | / | / | / | -4% | / | /
Cc1ccc(C(=O)O)cc1-n1c(C)cc(C=O)c1C | ? | 20µM* | 28µM* | 18µM* | 18µM* | 60*
CCOC(=O)N/N=C\C=C\c1ccco1 | -37% | 79µM* | ? | -13% | ? | 76*
COc1cc(/C=C2/C(=N)N3C(c4ccccc4)=CSC3=NC2=O)ccc1OCC(=O)O | -27% | 20µM* | -30% | 6% | -22% | ?
COC(=O)CNC(=O)c1ccc(NS(=O)(=O)c2cc([N+](=O)[O-])ccc2Cl)cc1 | -49% | 32µM* | ? | 0% | ? | 76*
COc1ccc(Br)cc1/C=C/C(=O)NC(=S)Nc1ccc(Cl)c(C(=O)O)c1 | 2% | 25µM* | 17% | 5% | 12% | / | Pol kappa inh-2=?
Cc1nnc(SCc2nc3sc(C(=O)O)c(C)c3c(=O)[nH]2)s1 | 89µM* | 22µM* | 20µM* | ? | 0% | 43*
CCOC(=O)c1cnc2nc(NCc3cccc(Br)c3)[nH]n2c1=O | 12% | -12% | 31% | 7% | 7% | /
O=c1c2c(nc3c(-c4ccccc4)c[nH]n13)CCC2 | -17% | 4% | ? | 5% | -1% | /
CCOc1ccc(C(=O)N/N=C/c2ccc(-c3ccc(S(=O)(=O)Nc4ncccn4)cc3)o2)cc1 | ? | 22µM* | 18µM* | -9% | -3% | ? | Pol kappa inh-2=24*
O=C(Nc1cc(C(=O)Nc2ccccc2C(=O)O)cc(C(=O)Nc2ccccc2C(=O)O)c1)c1ccccc1 | ? | 14µM* | ? | 0% | 6% | 30*
CN(c1ncnc2c1c(-c1ccccc1)cn2-c1ccc(F)cc1)C1CCCCC1 | -9%[60.1 µM] | -14% | -5% | -3% | 11% | /
Cc1ccc(NC(=O)CCC(=O)c2ccc(Cl)s2)nc1 | ? | 40µM* | ? | -13% | / | / | Pol kappa inh-2=?
O=C(C=Cc1ccco1)N1CCOCC1 | 0% | 6% | -7% | / | / | /
O=C(COc1ccccc1C(=O)Nc1ccccc1)NCCCCc1ccccc1 | -2% | / | -27% | / | / | /
O=c1[nH]n2c(=O)c3c([nH]c2c1N=Nc1cccc(Cl)c1)CCCC3 | -15% | ? | 1% | -5% | ? | 76*
Cc1nnc(CN(C)c2ncnc3ccc(-c4ccc5c(c4)OCO5)cc23)o1 | / | / | / | -2% | / | /
CS(=O)(=O)Nc1cccc(-c2nc(Nc3ccccc3)c3ccccc3n2)c1 | -7%[60.1 µM] | / | / | -6%[56.1 µM] | / | /
COc1ccc(-c2cc(OC(=O)c3cccc(C)c3)c3c(C)oc(C)c3c(=O)c2)cc1 | -24% | -14% | ? | 10% | ? | /
